The record followed here is PubChem BioAssay AID922 (National Center for Advancing Translational Sciences (NCATS), 2007).

SMILES strings stand for the structures. Results filed as inconclusive are left out. Unmarked numbers belong to inactive results. The source made the active and inactive calls. Calls follow the shape of the dose curve; as a rule, active = well fitted inhibition curve with a large enough effect in the signal ratio, with a control signal flat; inconclusive = small, poorly fitted or top-dose-only effect, or effect the other way; inactive = flat fitted curve, though single readings scatter; the % refers to the signal ratio.

A short description of the assay: Confirmation Concentration-Response Assay for Identification of Small Molecule Antagonists of Stat Signaling Pathway. The settings on record: SIE-bla cells, IL-6 stimulated, beta-lactamase ratio, 5 h; series mostly up to 38.3 µM; activity change, negative = inhibition: at the top concentration. The text has this: NIH Molecular Libraries Screening Centers Network [MLSCN] NIH Chemical Genomics Center [NCGC] MLSCN Grant: None NCGC Assay Overview: This assay is a retest of actives identified from the Stat signaling pathway assay (PubChem AID 446). The Stat assay is cell-based and measures Interleukin 6 (IL-6) mediated modulation of a beta-lactamase reporter gene controlled by a STAT inducible element (SIE-bla cells, Invitrogen). IL-6 is a cytokine that signals via the JAK/STAT pathway and is implicated in cancer and inflammation. SIE-bla cells are induced by IL-6 at 40 pM EC50 and inhibited by the pan JAK inhibitor, 2-(1,1-Dimethylethyl)-9-fluoro-3,6-dihydro-7H-benz[h]-imidaz[4,5-f]isoquinolin-7-one, at approximately 10 nM IC50. Plated cells were incubated overnight and on the following day, stimulated with 40 pM IL-6 for 5 hrs. The assay was stimulated with an EC50 of IL-6 to retest inhibitors of STAT signaling.
NCGC Assay Protocol Summary: Cells were trypsinized, washed in assay medium (AM, OPTI MEM with 0.5% fetal bovine serum, 0.1 mM nonessential amino acids, 1 mM sodium pyruvate, 10mM HEPES pH 7.3, 100U/ml penicillin, and 100 ug/ml streptomycin) and suspended at […] in AM. Approximately 2500 cells in 5 uL/well was dispensed into 1536-well plates and the cells were incubated overnight at 37 C. 23 nL of compound were delivered by a pin tool and 1 uL of IL-6 (40 pM final concentration in AM) was added. After plates were incubated at 37 C for 5 hrs, 1uL of detector mix (LiveBLAzerTM, Invitrogen) was added, the plates incubated at room temperature for 2.5 hrs, and fluorescence intensity at 460 and 530 nm emissions was measured at 405 nm excitation by an Envision (Perkin Elmer).
As for `COc1cc(/C=C\C(=O)N2CCCCC2=O)cc(OC)c1OC`, the Potency was 12.6 µM (active). The same measure, in the same setting: as for `C=C1C(=O)O[C@@H]2[C@@H]1CC/C(C)=C\CC[C@@]1(C)O[C@H]21`, the figure is 25.1 µM (active). On to `ClC(=Nc1cccc2ccccc12)N(c1ccccc1)c1ccccc1`, for which the “activity change, negative = inhibition” value is 14.2%. Consider `O=C(Nc1ccc(N2CCN(C(=O)c3ccccc3)CC2)c(Cl)c1)c1ccc(Br)o1`, for which the Potency was 10 µM (active). The same measure, in the same setting: the same measure for `CCOC(=O)c1[nH]c2cc3c(cc2c1NC(=O)CN1CCc2ccccc2C1)OCO3`: 15.8 µM (active). Same read-out and setting: the same measure for `Cn1c(NCc2ccccc2)nc2c1c(=O)n(Cc1ccc(Br)cc1)c(=O)n2C`: 15.8 µM (active). In the case of `CCN(CC)CCNC(=O)c1cc(S(C)(=O)=O)ccc1OC`, the “activity change, negative = inhibition” value is 34.7%. As to `CCCCSc1nc(N)c(C#N)c(-c2cccs2)c1C#N`, the Potency is 15.8 µM (active). The same measure, in the same setting: as for `CSc1ncnc2c1ncn2CC(=O)[C@H]1CC[C@H]2[C@H]3CCC4=CC(=O)CC[C@@]4(C)[C@@H]3CC[C@@]12C`, the figure is 2.51 µM (active); as for `O=C1Nc2ccc(I)cc2/C1=C/c1cc(Br)c(O)c(Br)c1`, 12.6 µM (active). Consider `OC[C@@H]1CCC[C@H](n2cnc3c(=S)nc[nH]c32)O1`, for which the “activity change, negative = inhibition” value was 3.19%. On to `CCC(=O)Nc1nc(C)c(Oc2ccccc2)c(=O)[nH]1`, for which the “activity change, negative = inhibition” value was 7.98%. As to `NCCSc1nc2ccccc2s1`, the Potency was 7.94 µM (active). Regarding `COc1ccc(C[C@@H]2C(=O)N[C@H](C)C(=O)N(C)[C@@H]3Cc4ccc(cc4)Oc4cc(ccc4O)C[C@H](C(=O)N[C@@H](C)C(=O)N[C@H](C)C(=O)N2C)N(C)C3=O)cc1`, the Potency is 0.199 µM (active).

`COc1cccc2c1[C@H](CO)N1[C@H](C#N)[C@@H]3C[C@H](C(=O)O)[C@@H]([C@@H]1C2)N3C`: the Potency was 10 µM (active). Same read-out and setting: as for `CC1CCN(CC[S-])CC1.O.O.[Cl][Pt]`, the figure is 25.1 µM (active); as for `NS(=O)(=O)c1ccc(N=Nc2cc3ccccc3c(C(=O)O)c2O)cc1`, 6.31 µM (active). Still for that read-out and setting: as for `C=C1C(=O)O[C@@H]2[C@H]3O[C@]3(C)CCC=C(C)CC[C@@H]12`, the figure is 7.94 µM (active); as for `O=C1C(SCCO)=C(SCCO)C(=O)c2ccccc21`, 6.31 µM (active); as for `O=C(O)CCc1c2ccc(=O)c(O)c-2oc2c(O)c(O)ccc12`, 10 µM (active).

For the compound `O=C(O)c1c(Br)c(Br)c(Br)c(Br)c1C1c2ccc(O)cc2Oc2cc(O)ccc21`, the Potency was 7.94 µM (active). Same read-out and setting: the same measure for `OCc1ccncc1.OCc1ccncc1.[Cl][Pt]([Cl])([Cl])[Cl]`: 10 µM (active). On the same count and under the same terms, the same measure for `CN(C)S(=O)(=O)c1ccc2c(c1)/C(=C/c1cc3c([nH]1)CCCC3)C(=O)N2`: 2.51 µM (active).
